# Columns and labels:
# Test in all cases: DAPPL (digital affinity profiling via proximity ligation, sequencing); 10 mM Tris-HCl pH 7.5, 50 mM NaCl, 1 mM DTT, 4% glycerol, room temperature, 30 min; GST-TFs on glutathione beads, 16-mer random dsDNA library, 0.1% formaldehyde crosslink after washing; high values mean tight binding
# FEV = biological target: T1, FEV (Homo sapiens, UniProt Q99581 1-238); conditions: protein: recombinant; tags: N-terminal GST; dsDNA, one strand shown
# T1 sequence: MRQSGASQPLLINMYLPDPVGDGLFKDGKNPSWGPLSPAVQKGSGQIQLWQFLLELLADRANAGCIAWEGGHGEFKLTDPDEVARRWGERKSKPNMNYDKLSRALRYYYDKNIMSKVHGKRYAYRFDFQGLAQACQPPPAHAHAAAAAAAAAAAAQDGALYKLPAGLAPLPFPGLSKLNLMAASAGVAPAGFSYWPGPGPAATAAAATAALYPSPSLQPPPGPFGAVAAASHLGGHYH
# How it was run: (§1)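 Beads coated with glutathione captured GST-fused human transcription factors that had been expressed in yeast, and the factors were then given DNA barcodes and pooled with a tag-only sample. The pools were incubated with 200 nmole of a random double-stranded 16-mer DNA library in Tris/NaCl/DTT/glycerol buffer for 30 min at room temperature, washed, crosslinked with 0.1% formaldehyde and proximity-ligated with BsaI/T4 ligase at 37 °C for 1 h. PCR amplification and Illumina NextSeq500 sequencing came last. Binding signal is each hexamer's read frequency for a factor divided by its frequency for the tag-only sample.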
# ETV5 = ETV5 (Homo sapiens, UniProt P41161 1-510); conditions: protein: recombinant; tags: N-terminal GST; dsDNA, one strand shown
# How it was run: as §1
# HSF1 = HSF1 (Homo sapiens, UniProt Q00613 1-529); conditions: protein: recombinant; tags: N-terminal GST; chain copies: 3; dsDNA, one strand shown
# How it was run: as §1
# SPIC = biological target: T2, SPIC (Homo sapiens, UniProt Q8N5J4 1-248); conditions: protein: recombinant; tags: N-terminal GST; dsDNA, one strand shown
# T2 sequence: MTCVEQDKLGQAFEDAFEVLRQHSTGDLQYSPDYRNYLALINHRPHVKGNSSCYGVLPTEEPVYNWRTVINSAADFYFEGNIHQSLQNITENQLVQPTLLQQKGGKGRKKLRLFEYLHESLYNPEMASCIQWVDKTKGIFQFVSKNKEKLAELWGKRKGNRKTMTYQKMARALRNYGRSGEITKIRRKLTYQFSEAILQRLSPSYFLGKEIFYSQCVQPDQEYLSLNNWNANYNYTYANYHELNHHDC
# How it was run: as §1
# ELF4 = ELF4 (Homo sapiens, UniProt Q99607 1-663); conditions: protein: recombinant; tags: N-terminal GST; dsDNA, one strand shown
# How it was run: as §1
# ELK4 = biological target: T3, ELK4 (Homo sapiens, UniProt P28324-2 1-405); conditions: protein: recombinant; tags: N-terminal GST; dsDNA, one strand shown
# T3 sequence: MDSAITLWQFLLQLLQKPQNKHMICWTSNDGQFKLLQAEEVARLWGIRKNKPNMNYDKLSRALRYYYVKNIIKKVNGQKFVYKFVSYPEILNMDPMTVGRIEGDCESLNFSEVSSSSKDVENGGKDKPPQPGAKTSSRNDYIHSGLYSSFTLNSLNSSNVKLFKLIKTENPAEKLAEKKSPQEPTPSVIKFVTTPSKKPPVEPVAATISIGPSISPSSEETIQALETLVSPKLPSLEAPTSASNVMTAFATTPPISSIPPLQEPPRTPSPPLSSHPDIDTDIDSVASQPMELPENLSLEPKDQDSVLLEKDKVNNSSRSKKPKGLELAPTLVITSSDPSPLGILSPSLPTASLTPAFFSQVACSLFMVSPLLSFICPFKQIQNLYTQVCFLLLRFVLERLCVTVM
# How it was run: as §1
# ETV2 = biological target: T4, ETV2 (Homo sapiens, UniProt O00321 1-342); conditions: protein: recombinant; tags: N-terminal GST; dsDNA, one strand shown
# T4 sequence: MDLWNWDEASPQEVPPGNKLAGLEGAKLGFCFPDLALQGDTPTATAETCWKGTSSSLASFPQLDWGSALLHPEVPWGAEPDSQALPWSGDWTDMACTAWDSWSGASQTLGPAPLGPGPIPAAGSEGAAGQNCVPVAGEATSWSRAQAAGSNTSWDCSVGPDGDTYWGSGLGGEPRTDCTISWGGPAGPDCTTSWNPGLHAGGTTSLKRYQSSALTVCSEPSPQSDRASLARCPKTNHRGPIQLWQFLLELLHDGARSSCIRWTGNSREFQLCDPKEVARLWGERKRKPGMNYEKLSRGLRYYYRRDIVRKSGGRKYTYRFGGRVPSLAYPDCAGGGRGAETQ
# How it was run: as §1
# ELF3 = biological target: T5, ELF3 (Homo sapiens, UniProt P78545 1-371); conditions: protein: recombinant; tags: N-terminal GST; dsDNA, one strand shown
# T5 sequence: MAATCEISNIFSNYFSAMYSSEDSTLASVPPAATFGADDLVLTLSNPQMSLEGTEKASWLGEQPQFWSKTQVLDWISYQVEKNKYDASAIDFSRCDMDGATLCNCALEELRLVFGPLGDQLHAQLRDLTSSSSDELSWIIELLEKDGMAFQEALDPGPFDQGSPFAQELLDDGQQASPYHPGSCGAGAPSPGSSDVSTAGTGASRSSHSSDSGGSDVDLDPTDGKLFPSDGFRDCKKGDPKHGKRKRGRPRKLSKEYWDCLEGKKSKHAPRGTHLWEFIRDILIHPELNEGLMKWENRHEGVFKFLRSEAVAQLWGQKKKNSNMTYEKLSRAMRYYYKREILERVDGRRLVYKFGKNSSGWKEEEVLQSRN
# How it was run: as §1
# CRX = CRX (Homo sapiens, UniProt O43186 1-299); conditions: protein: recombinant; tags: N-terminal GST; dsDNA, one strand shown
# How it was run: as §1
# Chain of ELF4 (Q99607 whole entry): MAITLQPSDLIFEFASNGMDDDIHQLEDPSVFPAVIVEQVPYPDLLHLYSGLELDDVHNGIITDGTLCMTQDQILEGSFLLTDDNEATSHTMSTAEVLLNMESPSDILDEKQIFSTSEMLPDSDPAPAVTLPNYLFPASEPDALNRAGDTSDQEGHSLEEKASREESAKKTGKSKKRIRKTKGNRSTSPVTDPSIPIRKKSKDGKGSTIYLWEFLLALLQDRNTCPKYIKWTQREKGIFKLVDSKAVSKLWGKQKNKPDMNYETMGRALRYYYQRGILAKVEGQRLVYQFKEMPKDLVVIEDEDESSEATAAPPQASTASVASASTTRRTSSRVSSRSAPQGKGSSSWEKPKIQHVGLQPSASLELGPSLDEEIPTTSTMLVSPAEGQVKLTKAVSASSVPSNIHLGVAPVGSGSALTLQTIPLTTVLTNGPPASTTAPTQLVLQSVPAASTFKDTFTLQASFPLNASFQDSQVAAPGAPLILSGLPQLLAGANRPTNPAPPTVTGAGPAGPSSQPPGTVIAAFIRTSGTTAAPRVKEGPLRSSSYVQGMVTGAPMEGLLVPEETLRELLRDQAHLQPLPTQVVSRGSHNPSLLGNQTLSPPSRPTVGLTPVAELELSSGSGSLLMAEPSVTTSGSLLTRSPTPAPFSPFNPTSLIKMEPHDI
# Chain of CRX (O43186 whole entry): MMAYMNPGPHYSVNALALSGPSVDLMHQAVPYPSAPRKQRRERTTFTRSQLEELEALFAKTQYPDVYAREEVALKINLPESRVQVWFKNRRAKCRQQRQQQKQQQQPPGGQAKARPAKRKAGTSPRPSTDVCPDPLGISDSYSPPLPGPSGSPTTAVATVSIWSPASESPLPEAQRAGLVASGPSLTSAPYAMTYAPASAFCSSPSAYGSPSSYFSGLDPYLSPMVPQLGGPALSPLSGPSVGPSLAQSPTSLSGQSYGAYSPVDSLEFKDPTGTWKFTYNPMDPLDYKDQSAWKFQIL
# Chain of HSF1 (Q00613 whole entry): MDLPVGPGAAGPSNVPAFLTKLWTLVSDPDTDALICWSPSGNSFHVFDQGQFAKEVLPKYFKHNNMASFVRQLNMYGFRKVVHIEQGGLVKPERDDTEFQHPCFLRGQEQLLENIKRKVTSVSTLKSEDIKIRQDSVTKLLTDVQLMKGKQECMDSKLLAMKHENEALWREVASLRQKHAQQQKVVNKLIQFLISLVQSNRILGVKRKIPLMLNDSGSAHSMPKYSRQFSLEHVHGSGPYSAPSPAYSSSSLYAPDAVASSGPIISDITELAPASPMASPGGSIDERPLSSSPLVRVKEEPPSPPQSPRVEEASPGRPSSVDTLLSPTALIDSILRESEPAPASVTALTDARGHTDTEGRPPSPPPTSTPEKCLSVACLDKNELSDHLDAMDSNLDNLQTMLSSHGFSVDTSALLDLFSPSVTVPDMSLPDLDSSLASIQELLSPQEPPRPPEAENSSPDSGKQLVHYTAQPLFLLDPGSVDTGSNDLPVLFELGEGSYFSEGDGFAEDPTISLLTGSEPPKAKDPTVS
# Chain of ETV5 (P41161 whole entry): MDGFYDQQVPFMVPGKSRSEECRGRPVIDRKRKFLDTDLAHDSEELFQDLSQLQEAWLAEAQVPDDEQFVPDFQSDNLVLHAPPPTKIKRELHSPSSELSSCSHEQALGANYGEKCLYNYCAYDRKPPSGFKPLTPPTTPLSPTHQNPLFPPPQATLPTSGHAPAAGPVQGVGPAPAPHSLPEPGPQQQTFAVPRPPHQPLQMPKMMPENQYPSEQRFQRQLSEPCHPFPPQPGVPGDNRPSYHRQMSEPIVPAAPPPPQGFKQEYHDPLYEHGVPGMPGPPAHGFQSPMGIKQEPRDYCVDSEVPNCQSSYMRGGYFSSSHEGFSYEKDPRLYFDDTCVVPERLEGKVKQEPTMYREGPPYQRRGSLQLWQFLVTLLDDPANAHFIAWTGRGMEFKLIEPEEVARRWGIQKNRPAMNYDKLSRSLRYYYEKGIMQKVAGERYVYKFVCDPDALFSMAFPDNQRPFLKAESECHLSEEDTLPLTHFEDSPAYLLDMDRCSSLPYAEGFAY
sequence,measurement,setting,value
ACGCTT,binding signal,FEV,"1.4 fold enrichment (6-mer frequency, TF over GST control)"
same,binding signal,ETV5,"1.41 fold enrichment (6-mer frequency, TF over GST control)"
same,binding signal,HSF1,"1.22 fold enrichment (6-mer frequency, TF over GST control)"
same,binding signal,SPIC,"1.32 fold enrichment (6-mer frequency, TF over GST control)"
same,binding signal,ELF4,"1.43 fold enrichment (6-mer frequency, TF over GST control)"
same,binding signal,ELK4,"1.23 fold enrichment (6-mer frequency, TF over GST control)"
same,binding signal,ETV2,"1.28 fold enrichment (6-mer frequency, TF over GST control)"
same,binding signal,ELF3,"1.55 fold enrichment (6-mer frequency, TF over GST control)"
same,binding signal,CRX,"1.36 fold enrichment (6-mer frequency, TF over GST control)"
